Laboratory results taken from the supplement of paper PMC12350171.
Structures can show the parent of a compound that is named as a salt.

Columns and labels:
Details in all cases: 20 µM
[1] = test system: Salmonella enterica typhimurium; test: growth AUC normalised to DMSO control (fraction of control); higher = less growth inhibition, active = hit call of the paper
In short: (§1)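 Hemin and NAD were added to the medium for Haemophilus parainfluenzae. All pathogens, after two anaerobic passages, were inoculated at a starting OD578 of 0.01 into pre-reduced mGAM plates with 20 μM compound and 1% DMSO under breathable seals, and OD578 was read hourly for 24 h in three biological replicates. AUC of each growth curve was obtained with the trapezoidal rule up to the exponential-to-stationary transition and normalised to DMSO controls from the same plate.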

[2] = test system: Shigella flexneri; test: as above
In short: as §1

[3] = test system: Vibrio cholerae; test: as above
In short: as §1

[4] = test system: Yersinia pseudotuberculosis; test: as above
In short: as §1

[5] = test system: P. vulgatus RND KO; test: growth AUC normalised to DMSO control (median) (fraction of control); higher = less growth inhibition, active = hit call of the paper
In short: (§2)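 After two overnight anaerobic passages, strains were inoculated at OD578 0.01 into mGAM in 96-well plates containing approved-drug library compounds at 20 μM and 1% DMSO. Growth was followed by reading OD578 hourly for 24 h within an anaerobic incubator. Area under the curve, taken by the trapezoidal rule up to the start of stationary phase, was normalised to same-plate vehicle wells, and the median of three biological replicates is listed.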

[6] = test system: P. vulgatus WT; test: as above
In short: as §2

[7] = test system: S. enterica typhimurium WT; test: as above
In short: as §2

[8] = test system: S. enterica typhimurium tolC KO; test: as above
In short: as §2

Measured: growth AUC normalised to DMSO control
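Throughout, for growth AUC normalised to DMSO control (median): active when median AUC fell below 0.1.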

COCCCOc1ccnc(C[S+]([O-])c2nc3ccccc3[nH]2)c1C (stereo not drawn) [Rabeprazole sodium salt]
inactive: [1] 1.01 | [2] 1.04 | [3] 1.02 | [4] 1 | [5] 1.05 | [6] 1.01 | [7] 1 | [8] 0.889

Clc1ccc(C(Cn2ccnc2)OCc2csc3c(Cl)cccc23)c(Cl)c1 (stereo not drawn) [Sertaconazole nitrate]
inactive: [1] 1.02 | [2] 1.06 | [3] 1.05 | [4] 0.913 | [5] 1 | [6] 1.01 | [7] 1.01 | [8] 0.935

CCOC(=O)[N-]c1c[n+](N2CCOCC2)no1 [Molsidomine]
inactive: [1] 1.02 | [2] 1.02 | [3] 1.03 | [4] 1.01 | [5] 0.999 | [6] 0.991 | [7] 1 | [8] 1.01

COc1ccc([C@@H]2Sc3ccccc3N(CCN(C)C)C(=O)[C@@H]2OC(C)=O)cc1 [Diltiazem hydrochloride]
inactive: [1] 0.998 | [2] 0.969 | [3] 1 | [4] 1.01 | [5] 0.99 | [6] 1 | [7] 0.995 | [8] 0.973

COc1ccc(C(=O)c2ccccc2O)c(O)c1 [Dioxybenzone]
inactive: [1] 0.977 | [2] 0.983 | [3] 0.909 | [4] 0.982 | [5] 0.981 | [6] 1.01 | [7] 0.993 | [8] 0.951

Nc1nc(O)c2ncn(CCC(CO)CO)c2n1 [Penciclovir]
inactive: [1] 1.01 | [2] 1.01 | [3] 1.06 | [4] 1.02 | [5] 1.02 | [6] 1.03 | [7] 1 | [8] 0.997

CC(C)(Oc1ccc(C2CC2(Cl)Cl)cc1)C(=O)O (stereo not drawn) [Ciprofibrate]
inactive: [1] 1.01 | [2] 0.998 | [3] 0.997 | [4] 0.995 | [5] 0.973 | [6] 0.961 | [7] 0.992 | [8] 0.993

C[C@H](CS)C(=O)N1CCC[C@H]1C(=O)O [Captopril]
inactive: [1] 1.01 | [2] 1.03 | [3] 0.995 | [4] 1.01 | [5] 1.01 | [6] 1.06 | [7] 0.991 | [8] 1.01

COc1ccc2cc([C@H](C)C(=O)O)ccc2c1 [(S)-Naproxen]
inactive: [1] 0.992 | [2] 1.01 | [3] 0.96 | [4] 0.964 | [5] 1.01 | [6] 1.04 | [7] 0.994 | [8] 0.998

NC[C@H]1CC[C@H](C(=O)O)CC1 [Tranexamic acid]
inactive: [1] 1 | [2] 1.01 | [3] 1.04 | [4] 1.02 | [5] 1.04 | [6] 1.04 | [7] 1 | [8] 1

CC#C[C@]1(O)CC[C@H]2[C@@H]3CCC4=CC(=O)CCC4=C3[C@@H](c3ccc(N(C)C)cc3)C[C@@]21C [Mifepristone]
inactive: [1] 1.01 | [2] 0.988 | [3] 0.994 | [4] 1.01 | [5] 0.93 | [6] 0.954 | [7] 0.999 | [8] 0.92

COc1ccccc1N1CCN(CCCCNC(=O)c2ccc3ccccc3c2)CC1
active: [3] 0.0446
inactive: [1] 1.01 | [2] 1.03 | [4] 0.978 | [5] 1.02 | [6] 1.08 | [7] 0.985 | [8] 0.753

CCOC(=O)C1=C(C)NC(C)=C(C(=O)OC)C1c1cccc([N+](=O)[O-])c1 (stereo not drawn) [Nitrendipine]
inactive: [1] 1.04 | [2] 1 | [3] 1.06 | [4] 1.01 | [5] 1.09 | [6] 1.04 | [7] 0.996 | [8] 0.982

Cc1cnc(C(=O)O)c[n+]1[O-] [Acipimox]
inactive: [1] 0.983 | [2] 1 | [3] 0.982 | [4] 0.969 | [5] 1 | [6] 0.994 | [7] 1.01 | [8] 0.992

CCCCC(CC)CN1CN(CC(CC)CCCC)CC(C)(N)C1 (stereo not drawn) [Hexetidine]
inactive: [1] 1.04 | [2] 1.05 | [3] 1.02 | [4] 1.04 | [5] 1.02 | [6] 1.03 | [7] 1.02 | [8] 0.88

C[N+](C)(CCOc1ccccc1)Cc1ccccc1.O=C([O-])c1cc2ccccc2cc1O [Bephenium hydroxynaphthoate]
inactive: [1] 1.05 | [2] 1.04 | [3] 1.03 | [4] 1.03 | [5] 0.998 | [6] 0.991 | [7] 0.989 | [8] 0.977

CN1CCOC(c2ccccc2)c2ccccc2C1 (stereo not drawn) [Nefopam hydrochloride]
inactive: [1] 0.987 | [2] 0.993 | [3] 0.983 | [4] 1 | [5] 0.992 | [6] 0.982 | [7] 1 | [8] 0.988

CC[C@H]1OC(=O)[C@H](C)[C@@H](O[C@H]2C[C@@](C)(OC)[C@@H](O)[C@H](C)O2)[C@H](C)[C@@H](O[C@@H]2O[C@H](C)C[C@H](N(C)C)[C@H]2O)[C@](C)(OC)C[C@@H](C)C(=O)[C@H](C)[C@@H](O)[C@]1(C)O [Clarithromycin]
active: [1] 0.688 | [2] 0.508 | [3] 0.0231 | [4] 0.799 | [5] 0.0127 | [6] 0.0156 | [8] 0.00712
inactive: [7] 0.744

N=C(N=C(N)N)N1CCOCC1 [Moroxidine hydrochloride]
inactive: [1] 0.999 | [2] 1 | [3] 0.991 | [4] 0.965 | [5] 1.01 | [6] 1.04 | [7] 1.01 | [8] 0.992

CCC(=O)O[C@]1(C(=O)SCF)[C@H](C)C[C@H]2[C@@H]3C[C@H](F)C4=CC(=O)C=C[C@]4(C)[C@@]3(F)[C@@H](O)C[C@@]21C [Fluticasone propionate]
inactive: [1] 0.996 | [2] 1.01 | [3] 1 | [4] 1 | [5] 0.998 | [6] 0.988 | [7] 0.993 | [8] 0.998

Cc1cc(CC(=O)O)n(C)c1C(=O)c1ccc(Cl)cc1 [Zomepirac sodium salt]
inactive: [1] 0.997 | [2] 1 | [3] 0.995 | [4] 1 | [5] 0.992 | [6] 1.01 | [7] 0.991 | [8] 1.02

O=S(=O)(O)c1cc(O)ccc1O [Ethamsylate diethylammonium salt]
inactive: [1] 1 | [2] 0.998 | [3] 0.999 | [4] 1.01 | [5] 0.99 | [6] 0.994 | [7] 1 | [8] 0.999

COc1ccccc1OCC(O)CO (stereo not drawn) [Guaifenesin]
inactive: [1] 0.998 | [2] 1.02 | [3] 1.01 | [4] 0.992 | [5] 0.984 | [6] 0.987 | [7] 0.995 | [8] 0.99

CCCCC(O)c1ccccc1 (stereo not drawn) [Fenipentol]
inactive: [1] 0.997 | [2] 0.986 | [3] 1.01 | [4] 0.995 | [5] 1 | [6] 0.988 | [7] 1 | [8] 1

COc1cc2nc(N3CCN(C(=O)C4CCCO4)CC3)nc(N)c2cc1OC (stereo not drawn) [Terazosin hydrochloride]
inactive: [1] 0.998 | [2] 0.96 | [3] 0.989 | [4] 0.989 | [5] 1.03 | [6] 1.04 | [7] 1 | [8] 1.01

c1ccc(-c2ccc(C(c3ccccc3)n3ccnc3)cc2)cc1 (stereo not drawn) [Bifonazole]
inactive: [1] 1.01 | [2] 1.04 | [3] 1 | [4] 1.02 | [5] 0.983 | [6] 1 | [7] 0.999 | [8] 0.92

CCCCC1(COC(=O)CCC(=O)O)C(=O)N(c2ccccc2)N(c2ccccc2)C1=O [Suxibuzone]
inactive: [1] 1 | [2] 1 | [3] 0.993 | [4] 1.01 | [5] 1.02 | [6] 1.03 | [7] 1.01 | [8] 0.985

CC(C)C(=O)c1c(C(C)C)nn2ccccc12 [Ibudilast]
inactive: [1] 1.01 | [2] 1.01 | [3] 1.05 | [4] 0.994 | [5] 0.949 | [6] 0.956 | [7] 1 | [8] 0.33

CC1(C)O[C@@H]2C[C@H]3[C@@H]4C[C@H](F)C5=CC(=O)C=C[C@]5(C)[C@H]4[C@@H](O)C[C@]3(C)[C@]2(C(=O)CO)O1 [Flunisolide]
inactive: [1] 1.01 | [2] 1.05 | [3] 1.06 | [4] 0.984 | [5] 1.03 | [6] 1.05 | [7] 1 | [8] 1.01

CC(C)(Oc1ccc(CCNC(=O)c2ccc(Cl)cc2)cc1)C(=O)O [Bezafibrate]
inactive: [1] 0.976 | [2] 0.959 | [3] 0.988 | [4] 0.994 | [5] 0.976 | [6] 1 | [7] 0.998 | [8] 0.99

Fc1ccc(C(c2ccc(F)cc2)N2CCN(C/C=C/c3ccccc3)CC2)cc1 [Flunarizine dihydrochloride]
inactive: [1] 1.04 | [2] 1.04 | [3] 1.01 | [4] 1.02 | [5] 1.01 | [6] 1.03 | [7] 1.02 | [8] 0.987
